From PubChem BioAssay (NCATS)
Results filed as inconclusive are left out. Activity calls are given as the source filed them. Unless noted, calls come from the whole dose curve; as a rule, active = well fitted curve in the direction sought with a large enough effect; inconclusive = small, poorly fitted or top-dose-only effect, or another doubt; inactive = no such curve, though single readings can be large; an effect the other way counts as inactive or inconclusive.

Assays:
[1] = target: Cytochrome P450 3A4 (Homo sapiens) (UniProt P08684); test: qHTS Assay for Inhibitors and Substrates of Cytochrome P450 3A4 (AID 884); note: % is set by controls: 0 for no effect and ±100 for the full control effect; nearly all actives have a fitted effect of over 50% in size
Sequence of Cytochrome P450 3A4 (Homo sapiens) (P08684 whole entry, looked up): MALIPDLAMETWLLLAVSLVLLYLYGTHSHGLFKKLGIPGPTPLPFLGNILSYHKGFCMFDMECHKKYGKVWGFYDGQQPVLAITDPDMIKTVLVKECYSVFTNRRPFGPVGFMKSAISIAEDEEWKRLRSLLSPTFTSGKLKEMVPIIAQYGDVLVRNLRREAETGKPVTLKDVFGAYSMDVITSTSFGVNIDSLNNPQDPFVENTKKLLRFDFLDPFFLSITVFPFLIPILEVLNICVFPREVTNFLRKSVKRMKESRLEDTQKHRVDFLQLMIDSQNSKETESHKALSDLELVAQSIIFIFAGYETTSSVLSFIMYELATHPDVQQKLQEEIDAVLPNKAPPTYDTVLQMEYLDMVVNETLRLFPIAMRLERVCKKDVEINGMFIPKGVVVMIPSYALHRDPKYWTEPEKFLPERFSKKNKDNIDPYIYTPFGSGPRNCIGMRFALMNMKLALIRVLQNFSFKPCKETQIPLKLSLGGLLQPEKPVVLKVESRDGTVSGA
In short: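 20 nM human CYP3A4 with 25 uM Luciferin-PPXE (at KM) in 200 mM KPO4, preincubated 10 min with compound; NADPH regeneration started a 60 min RT reaction. Luciferin detected by luminescence, normalized to 57 uM ketoconazole as full inhibition.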

[2] = qHTS Assay for Lipid Storage Modulators (AID 1519; calls by dose curve; for activity change, negative = inhibition: % is set by controls: 0 for no effect and ±100 for the full control effect); conditions: Drosophila S3 cells, BODIPY lipid droplet/cell ratio, laser cytometry, cells loaded with oleic acid
In short: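 Cells seeded at 5,000 per well were treated with compounds over a concentration series and loaded with oleic acid (400 uM, as added). Lipid droplet fluorescence (488 nm excitation, 500-530 nm channel) was read by laser-scanning cytometry and normalized to 20 uM Triacsin C.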

[3] = target: Ubiquitin carboxyl-terminal hydrolase 1 (Homo sapiens) (UniProt O94782); test: Inhibitors of USP1/UAF1: Pilot qHTS (AID 504865);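 note: rhodamine fluorescence freed from ubiquitin-rhodamine substrate followed over time; top concentration of the series differs between compounds; % is set by controls: 0 for no effect and ±100 for the full control effect; nearly all actives have a fitted effect of over 35% in size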
Sequence of Ubiquitin carboxyl-terminal hydrolase 1 (Homo sapiens) (O94782 whole entry, looked up): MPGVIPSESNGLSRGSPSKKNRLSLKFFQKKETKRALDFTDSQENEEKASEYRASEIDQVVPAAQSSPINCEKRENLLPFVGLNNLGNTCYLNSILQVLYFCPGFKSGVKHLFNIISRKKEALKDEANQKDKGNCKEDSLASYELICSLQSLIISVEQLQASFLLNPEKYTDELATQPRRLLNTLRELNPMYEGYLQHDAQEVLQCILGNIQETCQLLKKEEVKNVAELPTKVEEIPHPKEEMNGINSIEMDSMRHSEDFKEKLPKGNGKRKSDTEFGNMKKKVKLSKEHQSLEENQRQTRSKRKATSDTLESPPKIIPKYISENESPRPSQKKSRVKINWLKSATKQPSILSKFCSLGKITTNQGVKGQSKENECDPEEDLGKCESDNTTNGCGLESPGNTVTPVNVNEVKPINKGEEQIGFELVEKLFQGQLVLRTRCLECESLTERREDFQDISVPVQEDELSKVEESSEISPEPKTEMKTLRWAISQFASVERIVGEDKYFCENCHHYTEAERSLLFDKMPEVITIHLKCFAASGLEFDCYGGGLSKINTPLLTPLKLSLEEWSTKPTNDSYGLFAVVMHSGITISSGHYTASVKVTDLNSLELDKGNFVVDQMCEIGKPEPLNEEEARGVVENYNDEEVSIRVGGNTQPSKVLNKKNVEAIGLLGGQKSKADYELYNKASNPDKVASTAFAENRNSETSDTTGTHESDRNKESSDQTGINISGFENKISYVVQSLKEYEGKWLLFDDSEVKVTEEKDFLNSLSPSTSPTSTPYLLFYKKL
In short: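 USP1/UAF1 complex at 1 nM preincubated 15 min at room temperature with compound, then Ub-Rho substrate added at 150 nM final. Fluorescence (480/540 nm) read kinetically in 50 mM HEPES pH 7.8, 0.5 mM EDTA, 1 mM TCEP, 0.1 mg/ml BSA, 0.01% Tween-20.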

[4] = target: DNA dC->dU-editing enzyme APOBEC-3G (Homo sapiens) (UniProt Q9HC16); test: qHTS for inhibitors of Vif-A3G interactions: Validation (AID 588379); note: 0% is about no effect
Sequence of DNA dC->dU-editing enzyme APOBEC-3G (Homo sapiens) (Q9HC16 whole entry, looked up): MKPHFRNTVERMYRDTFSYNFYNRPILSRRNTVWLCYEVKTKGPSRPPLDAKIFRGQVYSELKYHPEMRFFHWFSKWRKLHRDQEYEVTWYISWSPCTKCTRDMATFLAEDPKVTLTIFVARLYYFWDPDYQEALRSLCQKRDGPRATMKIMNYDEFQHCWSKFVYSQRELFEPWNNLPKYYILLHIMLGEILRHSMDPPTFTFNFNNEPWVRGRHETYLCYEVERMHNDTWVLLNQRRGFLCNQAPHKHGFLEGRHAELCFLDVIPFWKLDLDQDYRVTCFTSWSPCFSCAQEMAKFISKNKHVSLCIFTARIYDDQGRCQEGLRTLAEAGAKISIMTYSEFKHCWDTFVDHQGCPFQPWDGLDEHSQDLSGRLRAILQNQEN
In short: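 HeLa cells stably expressing Vif and A3G-eYFP, 700 cells/well, incubated overnight at 37 deg C, then exposed to compound overnight at 37 deg C. Inhibition of Vif-mediated degradation read as increased yellow fluorescence (Ex 488/Em 500-530) by laser-scanning cytometry.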

[5] = Primary qHTS for inhibitors of nuclear receptor binding SET domain protein 2 (NSD2) in an isogenic RCH-ACV NSD2 p.E1099K mutant (9B) (AID 1645876); note: % is set by controls: 0 for no effect and ±100 for the full control effect; nearly all actives have a fitted effect of over 70% in size
[6] = target: Glutathione peroxidase 1 (Homo sapiens) (UniProt P07203); test: Primary qHTS Assay for Inhibitors of Recombinant Selenoprotein Glutathione Peroxidase 1 (GPX1) (AID 1845191); note: % is set by controls: 0 for no effect and ±100 for the full control effect; nearly all actives have a fitted effect of over 65% in size
Sequence of Glutathione peroxidase 1 (Homo sapiens) (P07203 whole entry, looked up): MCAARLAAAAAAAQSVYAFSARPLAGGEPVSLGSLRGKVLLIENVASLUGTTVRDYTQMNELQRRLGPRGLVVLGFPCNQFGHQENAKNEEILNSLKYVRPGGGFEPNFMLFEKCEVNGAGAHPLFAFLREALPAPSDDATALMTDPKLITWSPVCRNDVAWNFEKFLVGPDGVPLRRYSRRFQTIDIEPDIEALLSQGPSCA
In short: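 Recombinant GPX1 (10 nM final) was preincubated with compound for 30 min at room temperature, then reacted with 1 mM GSH, 0.5 mM CHP, 0.5 mM NADPH and 100 nM glutathione reductase; NADPH fluorescence (340/450 nm) was read at 0 and 15 min.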

[7] = target: Phospholipid hydroperoxide glutathione peroxidase GPX4 (Homo sapiens) (UniProt P36969); test: Primary qHTS Assay for Inhibitors of Recombinant Selenoprotein Glutathione Peroxidase 4 (GPX4) (AID 1845192); conditions: outcome: dose series up to 50 µM unless noted; note: nearly all actives have a fitted effect of over 65% in size; note: potency is the fitted concentration of half-maximal effect; for activity change, negative = inhibition: % is set by controls: 0 for no effect and ±100 for the full control effect
Sequence of Phospholipid hydroperoxide glutathione peroxidase GPX4 (Homo sapiens) (P36969 whole entry, looked up): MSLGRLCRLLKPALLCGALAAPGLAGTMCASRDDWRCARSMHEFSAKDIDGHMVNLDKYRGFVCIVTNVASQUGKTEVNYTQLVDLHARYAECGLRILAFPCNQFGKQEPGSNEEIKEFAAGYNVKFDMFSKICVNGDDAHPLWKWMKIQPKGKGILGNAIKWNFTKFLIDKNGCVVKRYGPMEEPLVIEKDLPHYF
In short: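 GR-coupled readout: 100 nM GR, 1 mM GSH, 0.5 mM NADPH; NADPH fluorescence (ex 340/em 450 nm) read at t=0 and after 15 min RT. GPX4 200 nM, preincubated 30 min with compound; substrate 0.5 mM CHP.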

[8] = qHTS drug screen for cell cycle checkpoint inhibitors in PARPi-resistant BRCA-mutant ovarian cancer cell lines. (AID 1963452; calls by dose curve); conditions: PEO1/OlaR viability, CellTiter-Glo luminescence, 96 h, stronger effect = lower value
In short: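 PEO1, PEO4 and PEO1/OlaR ovarian cancer cells, 600 per well, exposed 96 h at 37C to a dilution series. Viability read by CellTiter-Glo luminescence, normalized to DMSO and empty wells; activity summarized as Z-AUC.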

[9] = qHTS assay to identify inhibitors of the type 1 interferon - major histocompatibility complex class I in skeletal muscle: Counter screen cell viability and HiBit confirmation (AID 1347412); conditions: iHSKM muscle cells + IFN-b, HiBiT or CellTiter-Glo, 24 h; for activity change, negative = inhibition: at 45.9 µM (top of the series); note: potency is the fitted concentration of half-maximal effect; for activity change, negative = inhibition: % is set by controls: 0 for no effect and ±100 for the full control effect; for all read-outs here: nearly all actives have a fitted effect of over 60% in size
In short: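 CRISPR HLA-B*08:01-HiBit immortalized human myoblasts (C25cl48) stimulated with 4 ng/ml IFN-beta and compounds (12-point 1:3, top 46 uM final) for 24 h at 37 C. Duplicate plates read by HiBit lytic luminescence or CellTiter Glo ATP.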

[10] = Primary qHTS for inhibitors of nuclear receptor binding SET domain protein 2 (NSD2) in an RCH-ACV wild type WT cells (2C) (AID 1645877); note: potency is the fitted concentration of half-maximal effect; nearly all actives have a fitted effect of over 70% in size
[11] = measured here: PEO1 parental Z-AUC

Compound	Potency [1]	activity change, negative = inhibition ([2]; at 57.5 µM (top of the series))	max response ([2]; measured here: cell count channel max response)	max response ([2]; measured here: lipid channel max response)	Potency [3]	outcome [4]	Potency [5]	Potency [6]	Potency [7]	Z-AUC [8]	Z-AUC [8, 11]	Z-AUC ([8]; measured here: PEO4 Z-AUC)	activity change, negative = inhibition ([9]; HiBiT)	activity change, negative = inhibition ([9]; Viability)	Potency [10]	Potency ([9]; HiBiT)
O=C(CCc1ccc(O)cc1)c1c(O)cc(O)cc1O[C@@H]1O[C@H](CO)[C@@H](O)[C@H](O)[C@H]1O	inactive	9.34% (inactive)	19.8%	29.9%	inactive	inactive	inactive	inactive	inactive	0.341 (inactive)	0.557	0.754	6.74% (inactive)	1.25% (inactive)	–	–
N#CCC1(n2cc(-c3ncnc4[nH]ccc34)cn2)CN(C2CCN(C(=O)c3ccnc(C(F)(F)F)c3F)CC2)C1	–	–	–	–	–	–	–	–	20.2 µM (active)	-0.205 (inactive)	-0.513	-0.617	–	14.7% (inactive)	18.6 µM (active)	1.57 µM (active)
